Results filed as inconclusive are left out. Calls of active or inactive are those of the source. Rule for the calls, unless noted: active = hit-call score of the fitted dose curve at least 0.9, where 1 is the maximum; inactive = score below 0.9.
How the values were obtained:
[1] = target: Glucocorticoid receptor (Homo sapiens) (UniProt P04150); test: ATG_GR_TRANS: Attagene TRANS-FACTORIAL HepG2 Assay for human Glucocorticoid Receptor (GR) (AID 2282978; active = hit-call score of the fitted dose curve at least 0.9, where 1 is the maximum;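 note: activators score as hits since higher reporter transcript over DMSO is fitted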); details: HepG2 Attagene TRANS GR reporter, mRNA transcription
Glucocorticoid receptor (Homo sapiens), sequence (P04150 whole entry, looked up, the tested form may be a part): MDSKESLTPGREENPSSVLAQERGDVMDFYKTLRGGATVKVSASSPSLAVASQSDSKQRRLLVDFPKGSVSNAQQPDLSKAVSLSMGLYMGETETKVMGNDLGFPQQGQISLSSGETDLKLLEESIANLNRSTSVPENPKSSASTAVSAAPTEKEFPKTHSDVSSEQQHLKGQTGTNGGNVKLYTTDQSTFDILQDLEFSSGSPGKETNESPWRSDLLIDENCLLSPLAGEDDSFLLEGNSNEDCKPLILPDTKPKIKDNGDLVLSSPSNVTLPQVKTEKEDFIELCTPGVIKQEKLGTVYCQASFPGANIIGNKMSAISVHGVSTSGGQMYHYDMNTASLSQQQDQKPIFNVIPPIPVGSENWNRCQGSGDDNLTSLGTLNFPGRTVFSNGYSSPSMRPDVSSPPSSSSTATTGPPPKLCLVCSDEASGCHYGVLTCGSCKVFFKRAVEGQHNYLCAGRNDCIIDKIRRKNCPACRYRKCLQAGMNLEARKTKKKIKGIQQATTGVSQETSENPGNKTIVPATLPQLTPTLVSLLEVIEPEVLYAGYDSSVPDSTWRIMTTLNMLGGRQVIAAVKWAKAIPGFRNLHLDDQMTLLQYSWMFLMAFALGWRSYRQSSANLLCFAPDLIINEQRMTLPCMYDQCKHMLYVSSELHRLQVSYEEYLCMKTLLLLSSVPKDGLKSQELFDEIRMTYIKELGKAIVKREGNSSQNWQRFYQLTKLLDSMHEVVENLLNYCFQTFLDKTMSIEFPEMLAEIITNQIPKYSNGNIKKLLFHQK
Procedure, shortened: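 In this trans-factorial format, exogenous NR-GAL4 chimeric proteins in transfected HepG2 cells regulate GAL4-UAS reporter transcription. After 24 h treatment, reporter mRNA induction relative to DMSO is read by RT-PCR and capillary electrophoresis.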

[2] = target: Bile acid receptor (Homo sapiens) (UniProt Q96RI1); test: ATG_FXR_TRANS: Attagene TRANS-FACTORIAL HepG2 Assay for Farnesoid X Receptor (FXR) (AID 2282979; active = hit-call score of the fitted dose curve at least 0.9, where 1 is the maximum;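 note: hits raise reporter mRNA above DMSO so AC50 marks FXR activation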); details: HepG2 Attagene TRANS FXR-GAL4 reporter transcription
Bile acid receptor (Homo sapiens), sequence (Q96RI1 whole entry, looked up, the tested form may be a part): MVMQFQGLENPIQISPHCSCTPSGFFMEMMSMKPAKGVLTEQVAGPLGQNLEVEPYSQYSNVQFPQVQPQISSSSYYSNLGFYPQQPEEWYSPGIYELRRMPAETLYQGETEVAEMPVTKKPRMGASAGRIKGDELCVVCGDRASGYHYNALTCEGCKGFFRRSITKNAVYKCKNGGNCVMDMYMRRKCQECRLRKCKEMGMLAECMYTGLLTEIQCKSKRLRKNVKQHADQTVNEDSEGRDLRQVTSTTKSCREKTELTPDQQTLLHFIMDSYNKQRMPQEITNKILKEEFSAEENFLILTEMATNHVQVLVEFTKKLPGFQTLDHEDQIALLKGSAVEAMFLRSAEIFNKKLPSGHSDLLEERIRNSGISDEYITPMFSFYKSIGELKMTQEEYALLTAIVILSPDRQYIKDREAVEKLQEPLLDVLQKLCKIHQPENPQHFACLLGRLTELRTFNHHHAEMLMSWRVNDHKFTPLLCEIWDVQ
Procedure, shortened: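 Reporter transcripts from transfected HepG2 cells were measured 24 h after dosing, using RT-PCR with capillary electrophoresis of 6-FAM-labelled fragments. The read-out reflects activity of exogenous FXR-Gal4 chimera on GAL4-UAS units, with induction relative to DMSO.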

[3] = target: Nuclear receptor subfamily 4 group A member 2 (Homo sapiens) (UniProt P43354); test: ATG_NURR1_TRANS: Attagene TRANS-FACTORIAL HepG2 Assay for human Nuclear Receptor Related Protein 1 (NURR1) (AID 2282985; active = hit-call score of the fitted dose curve at least 0.9, where 1 is the maximum); details: HepG2 Attagene TRANS reporter, mRNA readout
Nuclear receptor subfamily 4 group A member 2 (Homo sapiens), sequence (P43354 whole entry, looked up, the tested form may be a part): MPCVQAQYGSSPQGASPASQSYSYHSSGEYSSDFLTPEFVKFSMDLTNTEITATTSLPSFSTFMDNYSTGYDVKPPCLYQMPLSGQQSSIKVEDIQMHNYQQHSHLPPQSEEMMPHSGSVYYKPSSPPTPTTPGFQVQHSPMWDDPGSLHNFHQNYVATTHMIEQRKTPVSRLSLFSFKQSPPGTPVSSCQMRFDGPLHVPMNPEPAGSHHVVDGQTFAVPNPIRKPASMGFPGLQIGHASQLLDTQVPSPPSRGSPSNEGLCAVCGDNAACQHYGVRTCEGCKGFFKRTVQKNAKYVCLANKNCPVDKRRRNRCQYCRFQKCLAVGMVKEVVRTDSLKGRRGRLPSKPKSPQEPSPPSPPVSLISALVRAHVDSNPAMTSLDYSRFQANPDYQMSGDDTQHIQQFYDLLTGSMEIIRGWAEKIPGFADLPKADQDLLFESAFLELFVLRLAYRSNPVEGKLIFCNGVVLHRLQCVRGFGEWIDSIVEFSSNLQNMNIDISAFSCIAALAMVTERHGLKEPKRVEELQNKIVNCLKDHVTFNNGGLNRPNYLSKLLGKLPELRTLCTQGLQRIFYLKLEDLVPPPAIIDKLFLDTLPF
Procedure, shortened: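 HepG2 cells transiently transfected with GAL4-UAS reporter units and chimeric NR-Gal4 constructs; chemical exposure 24 h. Reporter mRNA quantified by RT-PCR, fluorescent labelling and capillary electrophoresis; gain of signal fitted relative to DMSO baseline.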

[4] = target: Transcriptional activator Myb (Homo sapiens) (UniProt P10242); test: ATG_Myb_CIS: Attagene CIS-FACTORIAL HepG2 Assay for human Myeloblastosis (Myb) Proto-Oncogene Transcription Factor (AID 2282986); details: HepG2 Attagene CIS-FACTORIAL Myb reporter transcription; actives raise or lower the signal
Procedure, shortened: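 Steps: transfect HepG2 with cis-regulated reporter units; dose with chemical for 24 h; isolate RNA, reverse-transcribe, PCR-amplify and FAM-label reporter sequences; digest with HpaI; resolve by capillary electrophoresis. Activity fitted in both directions relative to DMSO.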

[5] = target: Nuclear respiratory factor 1 (Homo sapiens) (UniProt Q16656); test: ATG_NRF1_CIS: Attagene CIS-FACTORIAL HepG2 Assay for human Nuclear Respiratory Factor 1 (NRF1) Orphan Gene (AID 2282987); details: HepG2 NRF1 cis-element reporter, Attagene multiplex; actives raise or lower the signal
Nuclear respiratory factor 1 (Homo sapiens), sequence (Q16656 whole entry, looked up, the tested form may be a part): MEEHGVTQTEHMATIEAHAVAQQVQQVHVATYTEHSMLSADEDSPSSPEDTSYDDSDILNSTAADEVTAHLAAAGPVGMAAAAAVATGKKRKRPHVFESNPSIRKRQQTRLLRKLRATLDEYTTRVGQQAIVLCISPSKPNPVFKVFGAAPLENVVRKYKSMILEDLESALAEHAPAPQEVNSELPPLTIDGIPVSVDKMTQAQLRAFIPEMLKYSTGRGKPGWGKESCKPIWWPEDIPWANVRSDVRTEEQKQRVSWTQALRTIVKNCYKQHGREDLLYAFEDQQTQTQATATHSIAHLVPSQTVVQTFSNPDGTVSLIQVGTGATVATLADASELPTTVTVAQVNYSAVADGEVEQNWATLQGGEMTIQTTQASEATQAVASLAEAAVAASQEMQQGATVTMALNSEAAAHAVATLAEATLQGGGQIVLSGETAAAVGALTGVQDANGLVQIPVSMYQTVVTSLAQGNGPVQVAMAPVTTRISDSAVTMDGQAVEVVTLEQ
Procedure, shortened: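 Fluorescence intensity of labelled reporter cDNA fragments, resolved by capillary electrophoresis, served as readout for NRF1 cis-element activity. Transiently transfected HepG2 cells were dosed for 24 hours; activity in either direction was fitted against DMSO negative control.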

[6] = ATG_NFI_CIS: Attagene CIS-FACTORIAL HepG2 Assay for human Nuclear Factor I (NFI) (AID 2282989); details: HepG2 cis-regulatory reporter, NFI response element transcription; actives raise or lower the signal
Procedure, shortened: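 HepG2 cells transiently transfected with cis-element-driven multiplexed reporter transcription units, dosed for 24 h. Reporter mRNA quantified by RT-PCR, fluorescent labelling, HpaI digestion and capillary electrophoresis; bidirectional fit versus DMSO baseline.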

[7] = target: Myc proto-oncogene protein (Homo sapiens) (UniProt P01106); test: ATG_Myc_CIS: Attagene CIS-FACTORIAL HepG2 Assay for human Myelocytomatosis (Myc) Proto-Oncogene Transcription Factor (AID 2282990); details: HepG2, Attagene cis-reporter transcription factor activity; actives raise or lower the signal
Myc proto-oncogene protein (Homo sapiens), sequence (P01106 whole entry, looked up): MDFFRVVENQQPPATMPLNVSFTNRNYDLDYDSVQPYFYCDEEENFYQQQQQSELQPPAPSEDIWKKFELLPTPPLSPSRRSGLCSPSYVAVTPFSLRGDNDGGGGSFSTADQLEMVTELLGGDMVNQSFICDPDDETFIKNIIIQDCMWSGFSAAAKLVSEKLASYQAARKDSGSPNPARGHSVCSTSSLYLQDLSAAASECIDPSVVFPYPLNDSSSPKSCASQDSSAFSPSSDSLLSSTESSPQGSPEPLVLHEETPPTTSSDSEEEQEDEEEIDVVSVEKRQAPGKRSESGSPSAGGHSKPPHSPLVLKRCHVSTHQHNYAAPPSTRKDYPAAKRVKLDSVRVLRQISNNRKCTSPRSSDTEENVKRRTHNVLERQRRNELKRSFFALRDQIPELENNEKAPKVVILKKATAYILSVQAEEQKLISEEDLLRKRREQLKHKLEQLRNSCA
Procedure, shortened: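 HepG2 cells transiently transfected with multiple cis-promoter-driven reporter transcription units, so endogenous TF activity is read. After 24 h compound exposure, reporter mRNA was quantified by RT-PCR, 6-FAM labelling, HpaI digestion and capillary electrophoresis; bidirectional fit versus DMSO.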

[8] = ATG_NF_kB_CIS: Attagene CIS-FACTORIAL HepG2 Assay for human Nuclear Factor Kappa B (NF-kB) (AID 2282991); details: HepG2 Attagene cis-factorial NF-kB reporter mRNA; actives raise or lower the signal
Procedure, shortened: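 Endogenous transcription factor activity in HepG2 was captured via cis-regulated reporter constructs; after 24 h dosing, reporter mRNA was reverse-transcribed, amplified, fluorescently labelled and sized by capillary electrophoresis, with activity fitted bidirectionally relative to DMSO.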

[9] = ATG_NRF2_ARE_CIS: Attagene CIS-FACTORIAL HepG2 Assay for human Nuclear Factor Erythroid 2 Related Factor 2 (NFR2) response to Antioxidant Response Elements (ARE) (AID 2282992); details: HepG2 Attagene ARE/NRF2 reporter, transcription factor activity; actives raise or lower the signal;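 for AC50: reporter mRNA level measured by RT-PCR and capillary electrophoresis fluorescence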
Procedure, shortened: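 HepG2 cells transiently transfected with multiplexed cis-element reporter constructs, 24 h after chemical dosing; reporter mRNA quantified by RT-PCR, fluorescent primer extension, HpaI digestion and capillary electrophoresis. Bidirectional fit relative to DMSO.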

[10] = ATG_Oct_MLP_CIS: Attagene CIS-FACTORIAL HepG2 Assay for human Octamer-Binding Transcription Factor (Oct) (AID 2282993); details: HepG2 Attagene cis-factorial Oct reporter, mRNA; actives raise or lower the signal
Procedure, shortened: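 HepG2 cells transiently transfected with cis-promoter-driven multiplexed reporter transcription units, dosed for 24 h. Reporter mRNA quantified by RT-PCR, fluorescent labelling, HpaI digestion and capillary electrophoresis; bidirectional fits versus DMSO baseline.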

[11] = target: Cellular tumor antigen p53 (Homo sapiens) (UniProt P04637); test: ATG_p53_CIS: Attagene CIS-FACTORIAL HepG2 Assay for human p53 Transcription Factor (AID 2282994); details: HepG2 p53 cis-element reporter, Attagene mRNA; actives raise or lower the signal
Cellular tumor antigen p53 (Homo sapiens), sequence (P04637 whole entry, looked up): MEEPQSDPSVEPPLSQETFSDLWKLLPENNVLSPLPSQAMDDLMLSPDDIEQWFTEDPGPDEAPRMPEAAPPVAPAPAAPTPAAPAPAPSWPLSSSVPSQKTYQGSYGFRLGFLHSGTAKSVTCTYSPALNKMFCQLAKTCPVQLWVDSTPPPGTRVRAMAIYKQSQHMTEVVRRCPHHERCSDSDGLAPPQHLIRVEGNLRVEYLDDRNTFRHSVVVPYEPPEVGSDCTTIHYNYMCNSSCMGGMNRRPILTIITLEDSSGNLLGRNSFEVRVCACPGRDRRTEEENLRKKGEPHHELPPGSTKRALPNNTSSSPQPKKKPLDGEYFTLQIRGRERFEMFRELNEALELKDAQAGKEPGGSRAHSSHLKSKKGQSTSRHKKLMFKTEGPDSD
Procedure, shortened: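 HepG2 cells transiently transfected with cis-regulated multiple reporter transcription units, dosed 24 h. Reporter mRNA measured by RT-PCR, 6-FAM primer extension, HpaI digestion and capillary electrophoresis; bidirectional fit relative to DMSO.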

[12] = target: Oxysterols receptor LXR-beta (Homo sapiens) (UniProt P55055); test: ATG_LXRb_TRANS: Attagene TRANS-FACTORIAL HepG2 Assay for human Liver X Receptor beta (LXRb) (AID 2282981; active = hit-call score of the fitted dose curve at least 0.9, where 1 is the maximum); details: HepG2 Attagene TRANS GAL4-LXRb reporter, mRNA
Procedure, shortened: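 HepG2 cells transiently transfected with multiple reporter transcription units carrying chimeric NR-Gal4 proteins acting on GAL4-UAS reporters; compound exposure 24 h. Reporter mRNA quantified by RT-PCR, 6-FAM labelling, HpaI digestion and capillary electrophoresis; gain of signal versus DMSO.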

[13] = BSK_3C_uPAR: BioMAP Diversity Plus: 3C Assay for Urokinase-type plasminogen activator receptor (uPAR) Biomarker Activity (AID 2282998); details: BioMAP 3C HUVEC, uPAR biomarker ELISA; actives raise or lower the signal
Procedure, shortened: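 Human umbilical vein endothelial primary cells were exposed to test chemical for 24 h. Cell-surface uPAR was then quantified by ELISA, and responses were fitted bidirectionally against DMSO as negative control and baseline.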

[14] = BSK_3C_VCAM1: BioMAP Diversity Plus: 3C Assay for Vascular cell adhesion molecule 1 (VCAM1) Biomarker Activity (AID 2282999); details: BioMAP 3C HUVEC, VCAM1 ELISA, cytokine-stimulated; actives raise or lower the signal
Procedure, shortened: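 Human umbilical vein endothelial cells were dosed with compound for 24 h, after which cell-surface VCAM-1 was quantified by ELISA. Bidirectional curve fitting used DMSO as negative control and activity baseline.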

[15] = target: Oxysterols receptor LXR-alpha (Homo sapiens) (UniProt Q13133); test: ATG_LXRa_TRANS: Attagene TRANS-FACTORIAL HepG2 Assay for human Liver X Receptor alpha (LXRa) (AID 2282980; active = hit-call score of the fitted dose curve at least 0.9, where 1 is the maximum); details: HepG2 Attagene TRANS reporter, LXRa transactivation
Oxysterols receptor LXR-alpha (Homo sapiens), sequence (Q13133 whole entry, looked up, the tested form may be a part): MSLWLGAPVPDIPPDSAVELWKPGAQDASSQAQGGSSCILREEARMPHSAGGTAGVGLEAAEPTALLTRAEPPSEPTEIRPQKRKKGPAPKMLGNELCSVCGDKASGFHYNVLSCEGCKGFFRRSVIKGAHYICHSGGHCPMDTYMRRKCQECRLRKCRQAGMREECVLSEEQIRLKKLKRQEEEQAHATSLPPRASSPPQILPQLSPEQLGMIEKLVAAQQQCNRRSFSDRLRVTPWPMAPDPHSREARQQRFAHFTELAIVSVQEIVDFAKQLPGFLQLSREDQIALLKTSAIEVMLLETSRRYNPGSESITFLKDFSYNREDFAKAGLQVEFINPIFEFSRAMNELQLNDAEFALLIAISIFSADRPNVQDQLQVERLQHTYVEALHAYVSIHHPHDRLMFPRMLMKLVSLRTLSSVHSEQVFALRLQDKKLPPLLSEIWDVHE
Procedure, shortened: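 Chemical-induced reporter mRNA measured by RT-PCR with fluorescent labelling and capillary electrophoresis after 24 h dosing of transiently transfected HepG2 cells expressing exogenous NR-Gal4 chimeras; increases scored against DMSO baseline.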

[16] = ATG_M_06_TRANS: Attagene TRANS-FACTORIAL HepG2 Assay for M06 Transcription Factor (Internal Marker) (AID 2282983; active = hit-call score of the fitted dose curve at least 0.9, where 1 is the maximum;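 note: reporter transcript level by RT-PCR then capillary electrophoresis fluorescence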); details: HepG2 Attagene TRANS M06 internal marker reporter
Procedure, shortened: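 Cells: HepG2, transient multi-reporter transfection. Exposure: 24 h. Detection: RT-PCR, 6-FAM labelling, HpaI digestion (2 h, 37 °C), capillary electrophoresis. Baseline: DMSO.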

[17] = target: Hepatocyte nuclear factor 4-alpha (Homo sapiens) (UniProt P41235); test: ATG_HNF4a_TRANS: Attagene TRANS-FACTORIAL HepG2 Assay for human Hepatocyte Nuclear Factor 4 alpha (HNF4a) (AID 2282982; active = hit-call score of the fitted dose curve at least 0.9, where 1 is the maximum); details: HepG2 HNF4a transactivation reporter, mRNA readout
Hepatocyte nuclear factor 4-alpha (Homo sapiens), sequence (P41235 whole entry, looked up, the tested form may be a part): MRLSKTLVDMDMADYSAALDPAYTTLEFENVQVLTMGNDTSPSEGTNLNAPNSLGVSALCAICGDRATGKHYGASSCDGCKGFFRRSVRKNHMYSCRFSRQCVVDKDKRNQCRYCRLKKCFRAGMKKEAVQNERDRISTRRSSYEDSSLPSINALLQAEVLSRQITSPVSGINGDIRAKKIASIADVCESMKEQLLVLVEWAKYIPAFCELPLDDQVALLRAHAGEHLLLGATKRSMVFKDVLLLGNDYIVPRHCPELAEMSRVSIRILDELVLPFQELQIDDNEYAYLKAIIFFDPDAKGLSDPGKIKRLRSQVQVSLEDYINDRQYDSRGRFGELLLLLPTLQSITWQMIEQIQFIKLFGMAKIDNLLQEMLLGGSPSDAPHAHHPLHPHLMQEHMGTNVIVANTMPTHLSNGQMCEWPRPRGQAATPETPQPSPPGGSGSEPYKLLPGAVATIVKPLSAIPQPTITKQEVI
Procedure, shortened: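 HepG2 cells transiently transfected with multiplexed GAL4-UAS reporter units responsive to chimeric NR-GAL4 proteins; compound exposure 24 h. Reporter mRNA quantified by RT-PCR, 6-FAM labelling, HpaI digestion and capillary electrophoresis; gain of signal versus DMSO baseline.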

[18] = ATG_M_32_TRANS: Attagene TRANS-FACTORIAL HepG2 Assay for M32 Transcription Factor (Internal Marker) (AID 2282984; active = hit-call score of the fitted dose curve at least 0.9, where 1 is the maximum;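 note: transcript level of a background control reporter unit measured by RT-PCR and capillary electrophoresis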); details: HepG2 Attagene TRANS M32 internal marker reporter
Procedure, shortened: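 HepG2 cells transiently transfected with multiple GAL4-UAS reporter transcription units, dosed for 24 hours; reporter mRNA quantified by RT-PCR, 6-FAM primer extension, HpaI digestion and capillary electrophoresis. Gain-of-signal fitted versus DMSO baseline; internal background-control marker.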

[19] = target: Estrogen-related receptor gamma (Homo sapiens) (UniProt P62508); test: ATG_ERRg_TRANS: Attagene TRANS-FACTORIAL HepG2 Assay for human Estrogen-Related Receptor gamma (ERRg) (AID 2282977; active = hit-call score of the fitted dose curve at least 0.9, where 1 is the maximum;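 note: hits increase reporter signal over DMSO so potencies reflect activators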); details: HepG2 Attagene TRANS reporter, ERRg transactivation
Estrogen-related receptor gamma (Homo sapiens), sequence (P62508 whole entry, looked up, the tested form may be a part): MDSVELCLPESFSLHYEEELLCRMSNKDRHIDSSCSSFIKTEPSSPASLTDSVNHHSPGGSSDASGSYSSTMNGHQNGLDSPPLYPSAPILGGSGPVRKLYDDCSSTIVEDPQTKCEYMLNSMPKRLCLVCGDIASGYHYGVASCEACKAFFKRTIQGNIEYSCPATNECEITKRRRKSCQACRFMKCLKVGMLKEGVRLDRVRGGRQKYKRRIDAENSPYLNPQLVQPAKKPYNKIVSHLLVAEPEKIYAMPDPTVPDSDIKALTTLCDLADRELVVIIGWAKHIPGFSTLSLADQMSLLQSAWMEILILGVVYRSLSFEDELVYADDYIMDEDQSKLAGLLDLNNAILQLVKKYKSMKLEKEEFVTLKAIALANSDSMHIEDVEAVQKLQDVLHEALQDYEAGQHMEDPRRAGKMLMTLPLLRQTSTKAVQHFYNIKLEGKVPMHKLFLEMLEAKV
Procedure, shortened: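 HepG2 cells transiently transfected with multiplexed GAL4-UAS reporter units and chimeric NR-Gal4 constructs were exposed to test chemicals for 24 h. Reporter mRNA was measured by RT-PCR, 6-FAM primer extension, HpaI digestion and capillary electrophoresis; gain-of-signal versus DMSO.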

Measured: AC50

OC[C@H]1O[C@@H](O[C@H]2[C@H](O)[C@@H](O)[C@H](O)O[C@@H]2CO)[C@H](O)[C@@H](O)[C@H]1O
not listed: [12] | [13] | [14] | [15] | [16] | [17] | [18] | [19]
inactive: all other assays above

CC=CC(=O)C1=C(C)C=CCC1(C)C
not listed: [15] | [16] | [17] | [18] | [19]
inactive: all other assays above

CC(=O)c1ccc2ccccc2c1
inactive: [1] | [2] | [15] | [4] | [5] | [6] | [7] | [9] | [10] | [11]

COc1ccccc1O
not listed: [3] | [13] | [14] | [16] | [17] | [18] | [19]
inactive: all other assays above

CCC(C)(C)c1cc(O)c(C(C)(C)CC)cc1O
inactive: [1] | [15] | [12] | [16] | [7] | [10]
active: [2] 3.06 µM | [4] 9.69 µM | [5] 12.3 µM | [6] 5.78 µM | [8] 60.4 µM | [9] 3.81 µM | [11] 33.4 µM

NC(N)=NC(N)=NCCc1ccccc1
active: [9] 6.3 µM
not listed: [2] | [3] | [13] | [14] | [16] | [18] | [19]
inactive: all other assays above

NC(=O)c1cccnc1
not listed: [3] | [8] | [12] | [13] | [14] | [15] | [16] | [19]
inactive: all other assays above

O=S(=O)(O)c1cc(S(=O)(=O)O)c2c(N=Nc3ccccc3)c(O)ccc2c1
not listed: [3] | [13] | [14] | [17] | [18] | [19]
inactive: all other assays above

CC(C)Cc1ccc(C(C)C(=O)O)cc1 (stereo unspecified)
not listed: [1] | [2] | [3] | [12] | [15] | [16] | [17]
inactive: all other assays above

O=C1OCc2ccccc21
not listed: [3] | [12] | [13] | [14] | [15] | [16] | [17] | [19]
inactive: all other assays above

CCCCCCCCCCCCCCCCCC(=O)OCCCCCCCCCCCCCC(C)C
not listed: [2] | [3] | [13] | [14] | [18] | [19]
inactive: all other assays above

CCO[Si](CCC#N)(OCC)OCC
not listed: [11] | [13] | [14] | [15] | [19]
inactive: all other assays above

CC1=CC(C)C(C=O)C(C)C1 (stereo unspecified) (tested in a mixture with another compound)
not listed: [16] | [17] | [19]
inactive: all other assays above

C=C(C)C(=O)OCCOCCOC(=O)C(=C)C
inactive: [19] | [16] | [18] | [5] | [6] | [7] | [8] | [9] | [10]

CC(C)(O)CCc1ccccc1
not listed: [3] | [13] | [14] | [15] | [18] | [19]
inactive: all other assays above

CC(=O)c1ccc(O)cc1
not listed: [3] | [12] | [13] | [14] | [15] | [17] | [19]
inactive: all other assays above

CCCCCC(=O)O[C@]1(C(C)=O)CC[C@H]2[C@@H]3CCC4=CC(=O)CC[C@]4(C)[C@H]3CC[C@@]21C
active: [1] 0.476 µM | [3] 8.77 µM | [5] 8.32 µM | [9] 12.6 µM
not listed: [13] | [14] | [17] | [19]
inactive: all other assays above

C=C(C)C(N)=O
not listed: [1] | [2] | [3] | [12] | [15] | [17] | [18]
inactive: all other assays above

CC/C=C\C#N
not listed: [2] | [13] | [14] | [19]
inactive: all other assays above

C=CC(C)(CCC=C(C)C)OC(=O)CC (stereo unspecified)
active: [9] 68.1 µM
not listed: [8] | [13] | [14] | [16] | [19]
inactive: all other assays above

NS(=O)(=O)c1cc(C(=O)O)c(NCc2ccco2)cc1Cl
inactive: [19] | [18] | [7] | [10]
